Compound activity deposited in PubChem by National Center for Advancing Translational Sciences (NCATS).
ATXN viability = cell viability loss in ATXN counter-screen; Potency, µM (top dose mostly 56.7 µM), most hits filed as cytotoxic; hit rate 0.49% among 400,000; S2 cells (HEK-293 line with an ATXN2-luciferase reporter) viability, CellTiter-Fluor protease fluorescence, 24 h; also: nearly all actives have a fitted effect of over 40% in size
TGFb inhibitor = inhibitors of TGF-b signaling. HepG2 CAGA-GFP TGF-b/SMAD3 reporter, GFP fluorescence, 18 h; TGF-beta stimulated, 500 pg/mL final. Potency, µM (highest dose often 46.1 µM), hits mostly inhibitors. hit rate 1.2% among 410,000. AID 588855; also: nearly all actives have a fitted effect of over 65% in size
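GFP signal (ex488/em500-530) from TGF-beta-stimulated HEPG2 CAGA-GFP cells, 500 pg/mL final, 18 h at 37 degrees C in DMEM plus 1% FBS, normalized to unstimulated and DMSO-stimulated controls.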
KB-V1 cytotox = KB-V1 MDR subline cytotoxicity; Potency, µM (top dose mostly 46.1 µM), most hits filed as cytotoxic; KB-V1 MDR cells viability, CellTiter-Glo, 72 h; hit rate 3.4% among 400,000; AID 1347076; also: nearly all actives have a fitted effect of over 60% in size
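Compound-treated KB-V1 multidrug-resistant cells, 72 h, 37 degrees C; viability by CellTiter-Glo. Fitted qHTS curves give the values.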
HepG2 tox = counter-screen for TGF-b inhibitors: cytotoxicity in HepG2 cells; Potency, µM (highest dose often 46.1 µM), actives largely listed as cytotoxic; HepG2 CAGA-GFP viability, ATP luminescence, 18 h; hit rate 0.76% among 410,000; AID 588856
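HepG2 CAGA-GFP cells (1000/well, DMEM with 1% FBS) received compound, then TGF-beta at 500 pg/mL final, and were incubated 18 hours at 37 degrees C. Viability was read by CellTiter-Glo luminescence. Media-only wells were set as complete cell-killing and DMSO as no toxicity.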
KB-3-1 tox = kills parental KB-3-1 adenocarcinoma cells; Potency, µM (series often up to 46.1 µM), hits mostly cytotoxic; AID 1347075; KB-3-1 viability, CellTiter-Glo ATP luminescence, 72 h; hit rate 1.4% among 400,000; also: nearly all actives have a fitted effect of over 60% in size
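Cytotoxicity in the drug-sensitive parental line KB-3-1 was scored as loss of CellTiter-Glo luminescence following 72 h incubation with compound. Values come from curve fitting of normalized concentration-response data.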
ATXN2 expr inh = inhibitors of ATXN2 expression; HEK-293 ATXN2-luciferase reporter, luminescence, 24 h; Potency, µM (series often up to 57 µM), usual class: inhibitors; hit rate 0.72% among 360,000; AID 1745845; also: nearly all actives have a fitted effect of over 55% in size
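ATXN2-luciferase reporter cells (luciferase flanked by upstream and downstream ATXN2 gene portions) were treated 24 h at 37 °C with compounds at up to 57 uM. SteadyGlo luminescence gave expression; GF-AFC fluorescence gave viability.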
Hits are given with their value; - = inactive; ? = inconclusive; . = not tested or not shown. Sampled rows, rich in hits. Any-hit rate of the full collection: about 5.9%. Calls follow the shape of the dose curve; as a rule, active = well fitted curve in the direction sought with a large enough effect; inconclusive = small, poorly fitted or top-dose-only effect, or another doubt; inactive = no such curve, though single readings can be large; an effect the other way counts as inactive or inconclusive.

SMILES | ATXN viability | TGFb inhibitor | KB-V1 cytotox | HepG2 tox | KB-3-1 tox | ATXN2 expr inh
CC1(C)Cc2ccccc2-c2nnc(SCC(=O)Nc3nc4ccccc4s3)n21 | - | - | 3.3µM | - | ? | -
CC(=O)NC(c1cccc(F)c1)c1nc(-c2cccs2)cs1 (stereo not given) | - | - | - | - | - | -
O=C(NC1CCCC1)c1ccc(CS(=O)(=O)Cc2ccccc2F)o1 | - | - | - | - | - | .
C/C(=N\NC(=O)C(C)Oc1ccc([N+](=O)[O-])cc1)c1ccccn1 (stereo not given) | 7.1µM | ? | 5.2µM | - | 8.2µM | ?
Cc1ccc(C(=O)C2Oc3ccccc3C3CC(c4ccc(C)cc4)=NN23)cc1 (stereo not given) | ? | ? | 21µM | - | - | -
CC(=O)Nc1cc(C(=O)N2CCSCC2)cc2ncn(CCc3ccccn3)c12 | - | . | . | . | . | .
O=C(Nc1cc(-c2nc3cc(Cl)ccc3o2)ccc1Cl)c1ccco1 | - | - | - | - | - | -
COc1ccc(C(=O)NNC(=S)NC(=O)c2ccco2)cc1 | - | - | ? | - | ? | ?
CCOC(=O)c1c(C)oc2ncnc(N3CCN(c4ccccc4F)CC3)c12 | ? | - | - | - | - | ?
O=C(NCCCc1nc2ccccc2n1Cc1ccc(F)cc1)C1CCCCC1 | ? | 13µM | - | - | - | -
Cc1ccc(S(=O)(=O)N2[C@H](CC(=O)c3cccs3)OC[C@@H]2C(C)C)cc1 | . | . | 18µM | . | 18µM | .
Nc1ncnc(N2CCc3ccccc32)c1[N+](=O)[O-] | ? | - | 13µM | - | ? | -
Cc1ccc(/C=C/C(=O)c2ccccc(=O)c2O)cc1C | ? | 10µM | 21µM | - | 9.2µM | ?
Cc1ccc(N(Cc2ccccc2)C(=O)c2ccc(F)c(S(=O)(=O)N3CCOCC3)c2)cc1 | - | - | 3.7µM | - | ? | -
O=C1/C(=C\c2ccc(Br)o2)SC(=Nc2ccccc2)N1c1ccccc1 | ? | - | 9.2µM | - | - | -
CCOC(=O)c1scc(-c2ccc(C)cc2)c1S(=O)(=O)Nc1ccc(OC)c(Cl)c1 | - | ? | - | - | - | -
COc1ccccc1NC(=O)N(Cc1ccco1)Cc1cc2ccc(C)c(C)c2[nH]c1=O | ? | ? | 5.8µM | - | 5.8µM | ?
CCn1c(Cc2cccc3ccccc23)nnc1SCC(=O)Nc1nccs1 | - | - | 18µM | - | - | -
Cc1csc(NC(=O)c2cc3ccccc3o2)n1 | - | - | - | - | - | -
CC(=O)N1N=C(c2ccco2)CC1c1cccs1 (stereo not given) | - | - | - | - | - | -
CCOC(=O)c1c(-c2ccccc2)oc2ccc(NS(=O)(=O)c3cc(C)c(C)cc3C)cc12 | - | ? | - | - | - | -
Cc1ccc2oc3nc(C)c(C(=O)O)cc3c(=O)c2c1 | - | ? | - | 11µM | ? | -
COc1cccc(C2(CC(=O)N3CCN(c4ccccn4)CC3)CC(=O)N(C3CCCC3)C2=O)c1 (stereo not given) | - | . | . | . | . | .
Cc1csc(NC(=O)c2ccc(S(=O)(=O)N3CCCC3)cc2)n1 | - | - | - | - | - | -
COc1ccccc1CNS(=O)(=O)c1c(C(=O)N2CCC(C)CC2)c(C)n(C)c1C | . | ? | . | - | . | .
CCOc1ccc(CCNC(=O)c2cc3sccc3n2C)cc1OCC | ? | - | 8.2µM | - | - | -
O=C(NNC1=C(C(=O)C(F)(F)F)CCC1)c1cccc(Cl)c1 | ? | ? | ? | 10µM | ? | ?
CC1CC/C(=C\c2ccc3c(c2)OCO3)C(=O)/C1=C/c1ccc2c(c1)OCO2 (stereo not given) | - | - | - | - | 26µM | -
O=C(CSCCc1ccccn1)Nc1ccccn1 | - | - | - | - | ? | -
COc1cc(Cl)c(C)cc1NC(=O)CN1C(=O)C2CCCCC2C1=O (stereo not given) | - | - | 23.1µM | - | - | -
